Laboratory results from PubChem BioAssay (Tox21).
Where “and” joins values, the source holds several entries; their conditions need not be identical. Equal values may be shown once. Results filed as inconclusive are left out. Some structures have more than one record in an assay (separate samples or runs), and their calls can disagree. Calls of active or inactive are those of the source. Calls come from the whole dose curve; as a rule, active = well fitted activation curve with a large enough effect in the repeat runs; inconclusive = weak or mixed curves; inactive = flat fitted curve, though single readings scatter.

Experiment: A CellTox Green Cytotoxicity Assay to monitor cytotoxicity in HepG2 cells - 16 hour (AID 1224876); note: nearly all actives have a fitted effect of over 45% in size
Details: CellTox Green fluorescence; series mostly up to 76.8 µM; cytotoxicity increase: at the top concentration
Source text: National Center for Advancing Translational Sciences [NCATS]
NIH Chemical Genomics Center [NCGC]
U.S. Environmental Protection Agency [EPA]
National Institutes of Environmental Health Sciences [NIEHS]
National Toxicology Program [NTP]
Cell-based models are critical for drug discovery. Determining the natural cytotoxic effects resulting from test compounds is an essential research activity. A CellTox Green Cytotoxicity Assay to monitor cytotoxicity in real time of continues cell culture during 40 hours of the compound treatment was used to screen Tox21 10K library compounds in HepG2 cells. CellTox Green Cytotoxicity Assay is a nonlytic, homogeneous, biofluorescent method to measure cytotoxicity in cell culture after experimental manipulation. The assay system uses a proprietary asymmetric cyanine dye that is excluded from viable cells but preferentially stains the dead cell's DNA. […] Viable cells produce no appreciable increases in fluorescence. Therefore, the fluorescence signal produced by the binding interaction with dead cell DNA is proportional to cytotoxicity.
The mixture of HepG2 cell suspension and reagents were dispensed at 600cells/6 ul/well in 1536-well tissue culture treated black solid bottom plates using a Multidrop dispenser. After the assay plates were incubated at a 37 C/5% CO2 incubator for 5 hours, 23 nL of compounds dissolved in DMSO, positive and negative controls was transferred to the assay plate by a pintool work station. The plates were incubated at 37 C for 40 hours. The fluorescence intensity were measured at 0h, 8h, 16h, 24h, 32h and 40h time points using ViewLux plate reader during compound treatment.
% is set by controls: 0 for no effect and ±100 for the full control effect; potency is the fitted concentration of half-maximal effect.

| SMILES | Potency | cytotoxicity increase |
| --- | --- | --- |
| CN1CCN(CCC(=O)N2c3ccccc3Sc3ccc(C(F)(F)F)cc32)CC1 | 10.7 µM (active) | – |
| Cc1ccc(-n2nc(C(C)(C)C)cc2NC(=O)Nc2ccc(OCCN3CCOCC3)c3ccccc23)cc1 | – | -14.7% [at 35.3 µM] (inactive) |
| CC(C)(C)c1ccc(C(=O)CCCN2CCC(OC(c3ccccc3)c3ccccc3)CC2)cc1 | 23.9 µM (active) | – |
| O=C(Nc1ccc(Oc2ccc(Cl)cc2)c(Cl)c1)c1cc(I)cc(I)c1O | – | -0.597% [at 35.3 µM] (inactive) |
| O=C(Oc1ccccc1)c1ccccc1C(=O)Oc1ccccc1 | – | -11.3% (inactive) |
| O=C(O)c1c(Cl)cccc1Cl | – | -4.1% (inactive) |
| CCCCC(CC)COP(=O)(O)OCC(CC)CCCC (stereo not given) | – | 20.2% (inactive) |
| COc1ccc(C(=O)/C(Br)=C\C(=O)O)cc1 | – | 1.07% (inactive) |
| CC(=O)S[C@@H]1CC2=CC(=O)CC[C@]2(C)[C@H]2CC[C@@]3(C)[C@@H](CC[C@@]34CCC(=O)O4)[C@H]12 | – | -3.31% (inactive) |
| CC(=O)SC[C@@H](Cc1ccccc1)C(=O)NCC(=O)OCc1ccccc1 | – | 0.568% [at 35.3 µM] (inactive) |
| CS(=O)(=O)CCNCc1ccc(-c2ccc3ncnc(Nc4ccc(OCc5cccc(F)c5)c(Cl)c4)c3c2)o1 | – | 17.3% [at 35.3 µM] (inactive) |
| O=C(NOCC1CC1)c1ccc(F)c(F)c1Nc1ccc(I)cc1Cl | – | -10.9% [at 35.3 µM] (inactive) |
| Cc1cc(=O)oc2cc(N(C)C)ccc12 | – | 0.718% (inactive) |
| C=CC(=O)OCCn1c(=O)n(CCOC(=O)C=C)c(=O)n(CCOC(=O)C=C)c1=O | 49 µM (active) | – |
| COc1cccc2c1C(=O)c1c(O)c3c(c(O)c1C2=O)C[C@@](O)(C(=O)CO)C[C@@H]3O[C@H]1C[C@H](N)[C@H](O[C@@H]2CCCCO2)[C@H](C)O1 | 23.9 µM (active) | – |
| OCc1c[nH]c2ccccc12 | – | -1.98% (inactive) |
| O=C(c1ccc(F)cc1)C1CCN(CCn2c(=O)[nH]c3ccccc3c2=O)CC1 | – | 11.1% [at 35.3 µM] (inactive) |
| CCN(CCC#N)c1ccc(N=Nc2c(Cl)cc([N+](=O)[O-])cc2Cl)cc1 | – | -25% (inactive) |
| CN(C)c1ccc(SC#N)cc1 | – | -0.464% (inactive) |
| CCCCCCCCOC(=O)c1ccc(O)cc1 | inactive and 43.6 µM (active) | – |

| SMILES | Potency | cytotoxicity increase |
| --- | --- | --- |
| CCCCCCCCCOC(=O)c1ccc(O)cc1 | 48.3 µM (active) | – |
| CC(NN)c1ccccc1 (stereo not given) | – | -2.37% [at 15.8 µM] (inactive) |
| N/C(=N\N=C\c1ccc(Cl)cc1)N/N=C/c1ccc(Cl)cc1 | 21.3 µM (active) | – |
| CC[C@@]1(O)C(=O)OCc2c1cc1n(c2=O)Cc2c-1nc1ccccc1c2/C=N/OC(C)(C)C | 3.38 µM (active) | – |
| CCCCCOC(=O)CCCC | – | -14.1% (inactive) |
| Cc1nc(-c2ccc3c(c2)CCN(CCC2CCC(NC(=O)/C=C/c4ccc(F)cc4)CC2)CC3)no1 (stereo not given) | – | -7.55% [at 35.3 µM] (inactive) |
| C/C(=C(/OCCOc1ccc(Cl)cc1)c1ccc(Cl)cc1Cl)n1ccnc1 | – | 0.298% [at 35.3 µM] (inactive) |
| O=c1cccccc1O | – | 6.16% (inactive) |
| CCCCCCCCS(=O)C(C)Cc1ccc2c(c1)OCO2 (stereo not given) | – | 8.84% (inactive) |
| Nc1ccc(N)c2ccccc12 | 54.9 µM (active) | – |
| C[C@@H]1C[C@H]2[C@@H]3CCC4=CC(=O)C=C[C@]4(C)[C@@]3(Cl)[C@@H](O)C[C@]2(C)[C@@]1(OC(=O)c1ccco1)C(=O)CCl | – | -17.2% [at 35.3 µM] (inactive) |
| CCCCCOc1ccccc1/C(=C\SC)n1ccnc1 | – | 2.46% [at 35.3 µM] (inactive) |
| CC1=NC(C)OC1C (stereo not given) | – | -0.934% (inactive) |
| CCCC(=O)OC[C@@H](OC(=O)CCC)[C@@H](OC(=O)CCC)[C@H](Cn1c2nc(=O)[nH]c(=O)c-2nc2cc(C)c(C)cc21)OC(=O)CCC | 19 µM (active) | – |
| NC(=O)CC[C@@H]1NC(=O)[C@H](Cc2ccccc2)NC(=O)[C@H](Cc2ccc(O)cc2)NC(=O)CCSSC[C@@H](C(=O)N2CCC[C@H]2C(=O)N[C@@H](CCCN=C(N)N)C(=O)NCC(N)=O)NC(=O)[C@H](CC(N)=O)NC1=O | – | -7.76% [at 35.3 µM] (inactive) |
| O=C(N/N=C/c1ccccc1O)c1ccncc1 | – | 1.91% [at 35.3 µM] (inactive) |
| CCCCc1oc2ccc(NS(C)(=O)=O)cc2c1C(=O)c1ccc(OCCCN(CCCC)CCCC)cc1 | 21.3 µM (active) | – |
| Cc1[nH]nc2c1N=C(c1ccccc1Cl)c1cc([N+](=O)[O-])ccc1N2 | – | -6.85% (inactive) |
| O=Cc1cc(O)ccc1Br | – | 21.2% (inactive) |
| CCCN(CCC)C(=O)C(CCC(=O)OCCCN1CCN(CCOC(=O)Cc2c(C)n(C(=O)c3ccc(Cl)cc3)c3ccc(OC)cc23)CC1)NC(=O)c1ccccc1 (stereo not given) | 23.9 µM (active) | – |
